From PubChem BioAssay AID1159580 (chemical genetic matrix, 2015)
“And” between values parts separate entries of the source, which are not always exact repeats. Identical values can stand only once. Out of some 5,500 compounds screened, about 2,000 (36%) were called active. Not shown: some 18% with an inconclusive outcome. This is one part of the list. Values without a mark were called inactive. Cut-off read from the data, not from the text of the source: active = normalized growth mostly below about 0.91 (no sharp cut-off); inconclusive = no clear call, values can overlap the other calls; inactive = mostly above about 0.92.

Assay: chemical genetic growth profiling, strain panel (AID 1159580);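 note: tested at 20 µM; growth read once vehicle control cultures reached saturation at 30 °C; 1 = growth at the plate median or of vehicle wells; lower values mean less growth of the strain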
Conditions: growth OD

SMILES: CC(COc1ccccc1)N(CCCl)Cc1ccccc1 (stereo unspecified)
- normalized growth (S. cerevisiae deletion strains, locus YJR075W, strain HOC1, hits give low values): 1.02
- normalized growth (S. cerevisiae deletion strains, locus YKL009W, strain mrt4, hits give low values): 1.04
- normalized growth (S. cerevisiae deletion strains, locus YKL068W, hits give low values): 1.02
- normalized growth (S. cerevisiae deletion strains, locus YKL085W, strain MDH1 (second series), hits give low values): 1.01
- normalized growth (S. cerevisiae deletion strains, locus YKL085W, strain MDH1, hits give low values): 1.01
- normalized growth (S. cerevisiae deletion strains, locus YKL160W, strain elf1, hits give low values): 0.931
- normalized growth (S. cerevisiae deletion strains, locus YKL190W, strain CNB1, hits give low values): 1.01
- normalized growth (S. cerevisiae deletion strains, locus YKR001C, strain vps1, hits give low values): 0.996
- normalized growth (S. cerevisiae deletion strains, locus YKR026C, strain gcn3, hits give low values): 0.985
- normalized growth (S. cerevisiae deletion strains, locus YKR091W, strain srl3, hits give low values): 0.978
- normalized growth (S. cerevisiae deletion strains, locus YLL001W, strain dnm1, hits give low values): 1.03
- normalized growth (S. cerevisiae deletion strains, locus YLL026W, hits give low values): 0.976
- normalized growth (S. cerevisiae deletion strains, locus YLL041C, strain sdh2, hits give low values): 0.979
- normalized growth (S. cerevisiae deletion strains, locus YLR027C, strain aat2, hits give low values): 0.924 (active)
- normalized growth (S. cerevisiae deletion strains, locus YLR039C, strain RIC1, hits give low values): 0.939
- normalized growth (S. cerevisiae deletion strains, locus YLR058C, strain SHM2, hits give low values): 1.01
- normalized growth (S. cerevisiae deletion strains, locus YLR102C, strain apc9, hits give low values): 1.01
- normalized growth (S. cerevisiae deletion strains, locus YLR113W, strain HOG1, hits give low values): 0.977
- normalized growth (S. cerevisiae deletion strains, locus YLR221C, strain rsa3, hits give low values): 0.995
- normalized growth (S. cerevisiae deletion strains, locus YLR258W, strain gsy2, hits give low values): 0.95
- normalized growth (S. cerevisiae deletion strains, locus YLR262C, strain YPT6 (second series), hits give low values): 0.897
- normalized growth (S. cerevisiae deletion strains, locus YLR262C, strain YPT6, hits give low values): 0.977
- normalized growth (S. cerevisiae deletion strains, locus YLR268W, strain sec22, hits give low values): 1.04
- normalized growth (S. cerevisiae deletion strains, locus YLR320W, strain mms22, hits give low values): 0.985
- normalized growth (S. cerevisiae deletion strains, locus YLR330W, strain CHS5, hits give low values): 1.01
- normalized growth (S. cerevisiae deletion strains, locus YLR342W, strain FKS1 (second series), hits give low values): 0.974
- normalized growth (S. cerevisiae deletion strains, locus YLR342W, strain FKS1, hits give low values): 0.989
- normalized growth (S. cerevisiae deletion strains, locus YLR357W, strain rsc2, hits give low values): 0.969
- normalized growth (S. cerevisiae deletion strains, locus YLR370C, strain arc18, hits give low values): 0.963
- normalized growth (S. cerevisiae deletion strains, locus YLR371W, strain rom2, hits give low values): 1.02
- normalized growth (S. cerevisiae deletion strains, locus YLR384C, strain iki3, hits give low values): 0.999
- normalized growth (S. cerevisiae deletion strains, locus YLR418C, strain cdc73, hits give low values): 0.97
- normalized growth (S. cerevisiae deletion strains, locus YML016C, strain PPZ1, hits give low values): 1
- normalized growth (S. cerevisiae deletion strains, locus YML032C, strain rad52, hits give low values): 1.02
- normalized growth (S. cerevisiae deletion strains, locus YML120C, strain ndi1, hits give low values): 1.01
- normalized growth (S. cerevisiae deletion strains, locus YML124C, strain tub3, hits give low values): 1.01
- normalized growth (S. cerevisiae deletion strains, locus YMR058W, strain fet3, hits give low values): 0.95
- normalized growth (S. cerevisiae deletion strains, locus YMR078C, strain ctf18, hits give low values): 1.02
- normalized growth (S. cerevisiae deletion strains, locus YMR125W, strain sto1, hits give low values): 0.987
- normalized growth (S. cerevisiae deletion strains, locus YMR129W, hits give low values): 0.959
- normalized growth (S. cerevisiae deletion strains, locus YMR205C, strain PFK2, hits give low values): 0.969
- normalized growth (S. cerevisiae deletion strains, locus YMR223W, strain ubp8, hits give low values): 0.99
- normalized growth (S. cerevisiae deletion strains, locus YMR231W, strain pep5, hits give low values): 0.996
- normalized growth (S. cerevisiae deletion strains, locus YMR263W, strain SAP30, hits give low values): 1.01 and 0.995
- normalized growth (S. cerevisiae deletion strains, locus YMR307W, strain GAS1, hits give low values): 1.01 and 1
- normalized growth (S. cerevisiae deletion strains, locus YNL067W, strain RPL9B, hits give low values): 1.03
- normalized growth (S. cerevisiae deletion strains, locus YNL071W, strain lat1, hits give low values): 0.918 (active)
- normalized growth (S. cerevisiae deletion strains, locus YNL128W, strain TEP1, hits give low values): 1.01
- normalized growth (S. cerevisiae deletion strains, locus YNL153C, strain GIM3, hits give low values): 1.02
- normalized growth (S. cerevisiae deletion strains, locus YNL175C, strain NOP13, hits give low values): 0.996
- normalized growth (S. cerevisiae deletion strains, locus YNL183C, strain NPR1, hits give low values): 0.919
- normalized growth (S. cerevisiae deletion strains, locus YNL197C, strain WHI3, hits give low values): 1.01
- normalized growth (S. cerevisiae deletion strains, locus YNL209W, strain ssb2, hits give low values): 0.953
- normalized growth (S. cerevisiae deletion strains, locus YNL224C, strain SQS1, hits give low values): 0.984
- normalized growth (S. cerevisiae deletion strains, locus YNL233W, strain BNI4, hits give low values): 1.01
- normalized growth (S. cerevisiae deletion strains, locus YNL248C, strain rpa49, hits give low values): 0.894
- normalized growth (S. cerevisiae deletion strains, locus YNL250W, strain rad50, hits give low values): 1
- normalized growth (S. cerevisiae deletion strains, locus YNL271C, strain bni1, hits give low values): 1.01
- normalized growth (S. cerevisiae deletion strains, locus YNL298W, strain CLA4, hits give low values): 1
- normalized growth (S. cerevisiae deletion strains, locus YNL307C, strain MCK1, hits give low values): 1
- normalized growth (S. cerevisiae deletion strains, locus YNL322C, strain KRE1 (second series), hits give low values): 0.923
- normalized growth (S. cerevisiae deletion strains, locus YNL322C, strain KRE1, hits give low values): 1.01
- normalized growth (S. cerevisiae deletion strains, locus YNR049C, strain mso1, hits give low values): 0.975
- normalized growth (S. cerevisiae deletion strains, locus YNR052C, strain pop2, hits give low values): 1.01
- normalized growth (S. cerevisiae deletion strains, locus YOL006C, strain TOP1, hits give low values): 1.07
- normalized growth (S. cerevisiae deletion strains, locus YOL012C, strain htz1): 0.857
- normalized growth (S. cerevisiae deletion strains, locus YOL147C, strain pex11, hits give low values): 1.01
- normalized growth (S. cerevisiae deletion strains, locus YOR001W, strain rrp6, hits give low values): 0.996
- normalized growth (S. cerevisiae deletion strains, locus YOR061W, strain CKA2, hits give low values): 1.01
- normalized growth (S. cerevisiae deletion strains, locus YOR069W, strain VPS5, hits give low values): 1.01
- normalized growth (S. cerevisiae deletion strains, locus YOR070C, strain gyp1, hits give low values): 0.979
- normalized growth (S. cerevisiae deletion strains, locus YOR080W, strain dia2, hits give low values): 0.995
- normalized growth (S. cerevisiae deletion strains, locus YOR083W, strain WHI5 (second series), hits give low values): 0.987
- normalized growth (S. cerevisiae deletion strains, locus YOR083W, strain WHI5, hits give low values): 0.9
- normalized growth (S. cerevisiae deletion strains, locus YOR106W, strain vam3, hits give low values): 0.89
- normalized growth (S. cerevisiae deletion strains, locus YOR136W, strain idh2, hits give low values): 1
- normalized growth (S. cerevisiae deletion strains, locus YOR144C, strain elg1, hits give low values): 1.02
- normalized growth (S. cerevisiae deletion strains, locus YOR184W, strain ser1, hits give low values): 0.954
- normalized growth (S. cerevisiae deletion strains, locus YOR231W, strain MKK1, hits give low values): 0.99
- normalized growth (S. cerevisiae deletion strains, locus YOR265W, strain rbl2, hits give low values): 0.997
- normalized growth (S. cerevisiae deletion strains, locus YOR270C, strain vph1, hits give low values): 0.838
- normalized growth (S. cerevisiae deletion strains, locus YOR290C, strain snf2, hits give low values): 0.898
- normalized growth (S. cerevisiae deletion strains, locus YOR316C, strain cot1, hits give low values): 1.02
- normalized growth (S. cerevisiae deletion strains, locus YPL051W, strain arl3, hits give low values): 0.916
- normalized growth (S. cerevisiae deletion strains, locus YPL055C, strain LGE1, hits give low values): 1
- normalized growth (S. cerevisiae deletion strains, locus YPL078C, strain atp4, hits give low values): 0.926
- normalized growth (S. cerevisiae deletion strains, locus YPL106C, strain sse1, hits give low values): 0.949
- normalized growth (S. cerevisiae deletion strains, locus YPL240C, strain hsp82, hits give low values): 0.991
- normalized growth (S. cerevisiae deletion strains, locus YPL241C, strain CIN2, hits give low values): 1
- normalized growth (S. cerevisiae deletion strains, locus YPL256C, strain CLN2, hits give low values): 0.981
- normalized growth (S. cerevisiae deletion strains, locus YPR119W, strain clb2, hits give low values): 1.02
- normalized growth (S. cerevisiae deletion strains, locus YPR141C, strain kar3, hits give low values): 1.01
- normalized growth (S. cerevisiae deletion strains, locus YPR163C, strain tif3, hits give low values): 1.02
- normalized growth (S. cerevisiae deletion strains, locus YPR167C, strain met16, hits give low values): 1.02
- normalized growth (S. cerevisiae deletion strains, strain wtn01, hits give low values): 1.03
- normalized growth (S. cerevisiae strains, strain wild type, hits give low values): 1
